The record followed here is PubChem BioAssay AID1851 (National Center for Advancing Translational Sciences (NCATS), 2009).

The structures appear in SMILES notation. The campaign covered roughly 16,000 compounds. About 5,800 (36%) were called active. Inconclusive results (about 23%) are left out. Some of the results follow. A number with no mark means an inactive call. Calls come from the whole dose curve; as a rule, active = well fitted curve in the direction sought with a large enough effect; inconclusive = small, poorly fitted or top-dose-only effect, or effect the other way; inactive = no such curve, though single readings can be large or run the other way.
% is set by controls: 0 for no effect and ±100 for the full control effect.

Chain of Cytochrome P450 2C19 (Homo sapiens) (P33261 whole entry, looked up): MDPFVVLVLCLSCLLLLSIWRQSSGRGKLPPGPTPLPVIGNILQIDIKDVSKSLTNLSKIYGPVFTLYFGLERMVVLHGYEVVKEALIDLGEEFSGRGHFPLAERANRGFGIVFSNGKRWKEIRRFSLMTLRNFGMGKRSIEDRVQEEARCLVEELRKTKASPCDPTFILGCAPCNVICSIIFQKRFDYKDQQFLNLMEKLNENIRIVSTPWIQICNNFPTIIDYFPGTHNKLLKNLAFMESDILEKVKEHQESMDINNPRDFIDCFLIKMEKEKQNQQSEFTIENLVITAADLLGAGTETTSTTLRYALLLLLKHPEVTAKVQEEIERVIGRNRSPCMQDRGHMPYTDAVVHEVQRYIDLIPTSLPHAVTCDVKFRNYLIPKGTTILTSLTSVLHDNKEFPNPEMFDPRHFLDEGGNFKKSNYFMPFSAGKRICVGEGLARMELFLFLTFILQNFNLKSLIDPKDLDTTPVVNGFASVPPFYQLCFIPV

The assay concerns the target Cytochrome P450 2C19 (Homo sapiens) (UniProt P33261). Kind of assay: Cytochrome panel assay with activity outcomes. To be noted: recombinant CYP, pro-luciferin dealkylation, luminescence, p450-cyp2c19; series mostly up to 57.1 µM; activity, negative = inhibition: at the top concentration.
`COc1ccc(C(=O)N2CCC[C@@]3(CCN(c4cccc(-c5ccccc5)c4)C3)C2)cc1`: the AC50 was 7.94 µM (active).
With `Cc1cc(Cl)ccc1OCC(=O)N/N=C1\CCCc2ccccc21`, the “activity, negative = inhibition” value is -19.7%.
As to `N[C@H](C(=O)O)[C@@H](O)c1cnc[nH]1`, the “activity, negative = inhibition” value is -17.9% [at 11.4 µM].
Take `Cc1ccc(C(=O)N2C3C=CC(C3)C2(C(F)(F)F)C(F)(F)F)cc1` (centres undefined): the AC50 is 15.8 µM (active).
For `COc1ccc2c3c(ccc2c1)N[C@H](C(=O)O)CC3`, the activity, negative = inhibition is 3.64% [at 11.4 µM].
As to `CC(=O)OC[C@@H]1O[C@H](C/C=N\OC[C@@H](O)COCc2ccco2)C=C[C@@H]1OC(C)=O`, the activity, negative = inhibition is 14.8% [at 11.4 µM].
Consider `NC(=O)C[C@H](NC(=O)Cc1ccc(O)cc1O)C(=O)O`, for which the “activity, negative = inhibition” value is 31.1%.
Turning to `COc1cccc(C=NC=Nc2cccc(OC)c2)c1`, the “activity, negative = inhibition” value was 13.9%.
With `O=C(Cc1ccccc1)NC(=S)Nc1cc(C(F)(F)F)ccc1Cl`, the AC50 is 0.708 µM (active).
As to `CS(=O)(=O)Nc1ccc(Nc2c3ccccc3nc3ccccc23)cc1`, the activity, negative = inhibition was -0.835% [at 11.4 µM].
For `CCCNC1CCS(=O)(=O)C1` (centres undefined), the “activity, negative = inhibition” value is 3.5%.
Regarding `CCOC(=O)c1c(C)n(C)c2ccc(OC(=O)c3ccco3)cc12`, the AC50 was 5.01 µM (active).
In the case of `COc1cccc([C@@H]2Oc3ccc(OC)cc3/C(=N/OC[C@@H](O)COCc3ccco3)[C@@H]2O)c1`, the AC50 is 1.58 µM (active).
In the case of `CCN(CC)C(=O)C1CCCN(c2ccc([N+](=O)[O-])cc2/C=N/NC(=O)c2ccc([N+](=O)[O-])cc2)C1` (centres undefined), the AC50 is 14.1 µM (active).
On to `CCCc1ccc(Oc2cc(C)nc(N3CCOCC3)n2)cc1`, for which the AC50 was 11.2 µM (active).
On the same count and under the same terms, the same measure for `CCC/C=C(\CCC)C(NS(=O)(=O)c1ccc(C(F)(F)F)cc1)c1ccc(C(=O)OC)cc1` (centres undefined): 2.51 µM (active); for `CCCCC(=O)NC(Nc1cc(C)ccn1)(C(=O)OCC)C(F)(F)F` (centres undefined): 1.41 µM (active); for `O=C(CCS(=O)(=O)c1cccs1)N1CCN(c2ccc(F)cc2)CC1`: 0.891 µM (active).
Consider `COc1ccc(C(=O)Nc2ccc(C(=O)OCC(=O)c3ccccc3)cc2)cc1`, for which the “activity, negative = inhibition” value is -13.4%.
Regarding `O=C(O)C(=O)/C=C(\O)c1ccc(Br)cc1`, the activity, negative = inhibition was 29% [at 11.4 µM].
With `Clc1cccc(C=NC=Nc2cccc(Cl)c2)c1`, the AC50 was 10 µM (active).
Turning to `COC(Cc1nnc(SC)n1-c1ccccc1)OC`, the “activity, negative = inhibition” value was -17%.
`C[C@H](Oc1ccccc1)C(=O)N[C@@H]1C(=O)N2[C@@H]1SC(C)(C)[C@@H]2C(=O)O`: the activity, negative = inhibition is 28.6% [at 25.6 µM].
As to `Cc1cc(O)c(C(C)C)cc1NC(=O)Nc1cccc2ccccc12`, the AC50 is 0.0501 µM (active).
Regarding `CC(C)[C@H](N)c1nnc(SC/C=C/c2ccccc2)o1`, the AC50 was 2 µM (active).
For `O=C(C1CCN(S(=O)(=O)c2cccc3nsnc23)CC1)N1CCn2c1nc1ccccc12`, the AC50 is 10 µM (active).
The same measure, in the same setting: in the case of `COc1cc(-c2ccc(N=Nc3ccc4c(S(=O)(=O)O)cc(S(=O)(=O)O)c(N)c4c3O)c(OC)c2)ccc1N=Nc1ccc2c(S(=O)(=O)O)cc(S(=O)(=O)O)c(N)c2c1O` it was 3.98 µM (active); in that of `CCOC(=O)c1cc2sc(C)cc2n1CCCN1C(=O)c2ccccc2C1=O`, 3.98 µM (active).
`CC(C)=C[C@H]1[C@@H](C(=O)Oc2ccccc2C(C)C)C1(C)C`: the AC50 was 1.26 µM (active).
Regarding `C[C@H](N=C(NC#N)Nc1ccncc1)C(C)(C)C`, the “activity, negative = inhibition” value is 5.2%.
In the case of `Cc1nn(-c2ccccc2)c2c1C(c1ccc(O)c(O)c1)N1C(=N2)C(Nc2ccccc2)=Nc2ccccc21` (centres undefined), the AC50 was 3.16 µM (active).
Take `CCCc1cc2c(n1CCc1ccc(Cl)cc1)C(C)C1CN(C(=O)c3ccccc3)C(C)(C(=O)OC)C21` (centres undefined): the AC50 was 6.31 µM (active).
In the case of `COc1ccc(CC(=O)NCc2ccccn2)cc1OC`, the half-maximal activity concentration (AC50) was 28.2 µM (active).
On the same count and under the same terms, in the case of `O=C(Nc1cc(C(F)(F)F)ccc1-n1cncn1)c1ccc(Br)cc1` it was 2.24 µM (active); in that of `O=C(Cc1cccs1)N1CCC(c2nc3c(nnn3Cc3ccccc3Cl)c(=O)[nH]2)CC1`, 2 µM (active).
With `CC1(C)C(=O)N(CCN2CCC(C(=O)c3ccc(F)cc3)CC2)c2ccccc21`, the “activity, negative = inhibition” value is -18.1%.
On to `COC(=O)C/C=C\[C@@H](C)[C@@H]1C=C[C@H](OC(C)=O)[C@H](COC(C)=O)O1`, for which the activity, negative = inhibition is 16.3% [at 11.4 µM].
Same read-out and setting: in the case of `CC(=O)N(O)CCCCCNC(=O)CCC(=O)N(O)CCCCCNC(=O)CCC(=O)N(O)CCCCCN` it was 10.1% [at 25.6 µM].
Consider `CCCS(=O)(=O)N1CCCC(C(=O)NCCCOC(C)C)C1` (centres undefined), for which the “activity, negative = inhibition” value is -15.6%.
In the case of `CC(CO)Nc1nc(SCc2ccccc2)nc2sc3c(c12)CCC3` (centres undefined), the AC50 is 3.16 µM (active).
In the case of `O=[N+]([O-])/C=C/c1cn(Cc2ccccc2)c2ccccc12`, the AC50 is 1.41 µM (active).
Take `CCN(CC)CCNc1ccc(CO)c2sc3ccccc3c(=O)c12`: the activity, negative = inhibition was -7.59% [at 25.6 µM].
Take `O=C(O)c1cc(=O)[nH]c(SCc2ccccc2)n1`: the activity, negative = inhibition is -23.4% [at 11.4 µM].
Same read-out and setting: the same measure for `CC(C)C(=O)N[C@@H]1CCCN1C(=O)/C=C\c1ccccc1`: -31.2% [at 11.4 µM].
As to `CC(C)(CO)Cc1cc(C(C)(C)C)c(O)c(C(C)(C)C)c1`, the AC50 was 25.1 µM (active).
Take `C=C(C)C1CC=C(C)/C(=N/NC(=O)c2ccc(NC(=O)c3cccc(C)c3)cc2)C1` (centres undefined): the AC50 was 1.41 µM (active).
Still for that read-out and setting: the same measure for `O=C(COc1ccccc1)Nc1cc(C(F)(F)F)ccc1N1CCCC1`: 5.01 µM (active); for `COc1ccccc1-c1cncnc1NCc1cccc(C)c1`: 0.398 µM (active).
As for `O=C(c1coc2ccccc2c1=O)N1CCN(c2cccc(C(F)(F)F)c2)CC1`, the AC50 was 14.1 µM (active).
As for `COC(=O)[C@](C)(N)Cc1ccc(O)cc1`, the “activity, negative = inhibition” value is -6.96%.
Turning to `COc1ccc(/C=C(\C#N)C(=O)NCC2CCCO2)cc1OC` (centres undefined), the “activity, negative = inhibition” value was 3.24%.
For `COc1ccc(NC(=O)c2ccc(COc3ccccc3)o2)cc1`, the AC50 is 5.62 µM (active).
Same read-out and setting: the same measure for `CC(C)(C)C(=O)NC(=S)NCCc1ccccc1`: 2.51 µM (active).
Turning to `Cc1cccc(NC2=NC(=S)N(c3ccc(C(=O)O)cc3)C23CCCCC3)c1`, the “activity, negative = inhibition” value was -54.6%.
The same measure, in the same setting: the same measure for `CN(C)CC(O)COc1cccc(OCC(O)CN(C)C)c1` (centres undefined): -26.1%.
With `CCN(CC(=O)NCc1cccs1)S(=O)(=O)c1ccc(C(C)C)cc1`, the AC50 is 5.62 µM (active).
The same measure, in the same setting: in the case of `c1ccc(-c2nc(N3CCCCCC3)nc(-n3ccnc3)n2)cc1` it was 2 µM (active).
In the case of `COCC(C)n1c(C)cc(C(=O)CSc2nnc(Nc3ccccc3F)s2)c1C` (centres undefined), the AC50 was 2 µM (active).
For `Cc1nn(Cc2ccccc2Cl)c(C)c1NC(=O)CCCn1nc(C)c([N+](=O)[O-])c1C`, the “activity, negative = inhibition” value was -20.6%.
Turning to `CC[C@@H]1OC(=O)[C@H](C)[C@H](O[C@@H]2C[C@](C)(OC)[C@H](O)[C@H](C)O2)[C@H](C)[C@H](O[C@@H]2O[C@@H](C)C[C@@H](N(C)C)[C@@H]2O)[C@](C)(O)C[C@H](C)[C@@H]2N[C@H](COCCOC)O[C@H]([C@@H]2C)[C@]1(C)O`, the activity, negative = inhibition is 17.8% [at 25.6 µM].
With `CCOC(=O)O[C@]1(C(=O)COC(=O)CC)CC[C@@H]2[C@@H]3CCC4=CC(=O)C=C[C@@]4(C)[C@H]3[C@H](O)C[C@]21C`, the activity, negative = inhibition is -33.4% [at 25.6 µM].
`N[C@@H](Cc1cnc[nH]1)C(=O)O`: the “activity, negative = inhibition” value was 36.4%.
As to `CC(C)CSC[C@@H]1O[C@H](n2cnc3c(N)nccc32)[C@H](O)[C@@H]1O`, the “activity, negative = inhibition” value was 39.2% [at 11.4 µM].
`COCCn1c(=O)c(CCc2ccccc2)nc2cnc(OC)nc21`: the AC50 was 0.794 µM (active).
Consider `COC(=O)CN(c1ccccn1)S(=O)(=O)c1ccccc1`, for which the “activity, negative = inhibition” value was -7.88%.
Turning to `COc1cc(OC)cc(C(=O)NC(=S)NCCc2ccccc2)c1`, the AC50 was 2.51 µM (active).
Turning to `CCCC1(C)Nc2ccccc2-c2nc3ccccc3n21` (centres undefined), the AC50 is 1.41 µM (active).
Take `CC(C)N=c1scc(-c2ccco2)n1/N=C/c1ccc(O)c(O)c1`: the AC50 was 7.94 µM (active).
Still for that read-out and setting: in the case of `Cc1ccccc1CSc1nsc(N)n1` it was 11.2 µM (active).
Regarding `Cc1ccc(N=Nc2c(N)[nH]n3c(=O)c4c(nc23)CCCC4)cc1`, the AC50 was 25.1 µM (active).
Same read-out and setting: the same measure for `Cc1cc(C(C)(C)C)cc(CNC2CCCCC2)c1O`: 0.02 µM (active).
For `CCc1cccc2c(-c3ccccc3)c3c(nc12)OCC3`, the AC50 was 7.94 µM (active).
Consider `CCn1c(SCC(=O)Nc2ccccc2C(=O)OC)nnc1-c1ccc(N)cc1`, for which the AC50 was 0.178 µM (active).
Consider `CCn1cc(C(=O)O)c(=O)c2cc3c(cc21)OCO3`, for which the “activity, negative = inhibition” value was 26.5%.
For the molecule `CN(Cc1n[nH]c(=S)n1C)S(=O)(=O)c1ccccc1`, the “activity, negative = inhibition” value was -24.8%.
Turning to `CCN1CCc2c(sc(NC(=S)NC(=O)c3ccccc3)c2C#N)C1`, the “activity, negative = inhibition” value was -59.3%.
Take `COc1ccccc1-c1ccc2ncnc(NCCNC(C)=O)c2c1`: the “activity, negative = inhibition” value was -43%.
On the same count and under the same terms, the same measure for `C#CCCCO/N=C1/C[C@@H](O)[C@@H](O)[C@@H]2[C@@H]3C(=O)N([C@@H](C)c4ccccc4)C(=O)[C@H]3CC[C@H]12`: -27.2% [at 11.4 µM].
Consider `CCC(C)n1c(NC(=O)c2ccccc2)c(C#N)c2nc3ccccc3nc21` (centres undefined), for which the half-maximal activity concentration (AC50) is 28.2 µM (active).
As for `CC(C)CO/N=C1/C[C@@H](O)[C@@H](O)[C@@H]2[C@@H]3C(=O)N(C[C@@H]4CCCO4)C(=O)[C@H]3CC[C@H]12`, the “activity, negative = inhibition” value was 24.8% [at 11.4 µM].
In the case of `COc1ccc(-c2nc3cnc(Nc4ccccc4)nc3n(Cc3cccs3)c2=O)cc1`, the “activity, negative = inhibition” value was -32.2%.
On the same count and under the same terms, the same measure for `O=CN[C@@H](Cc1cnc[nH]1)C(=O)O`: 6.59% [at 11.4 µM]; for `Cc1ccc(C(=O)NC(=S)Nc2cc(-c3nc4ccccc4s3)ccc2C)cc1`: -17%; for `Cc1ccc2c(c1)N[C@H](c1ccc(C(=O)O)cc1)c1cccn1-2`: -26.9% [at 11.4 µM].
For the molecule `C=CCNc1sc(C(=O)c2ccc(C)cc2)c(N)c1C#N`, the AC50 was 7.08 µM (active).
In the case of `Cc1cc(C(F)(F)F)n2nc(-c3cnn(C)c3C(F)(F)F)cc2n1`, the concentration at half-maximal activity (AC50) is 2.82 µM (active).
For the molecule `Cc1cc2c(nc1C)CCCN2CC(O)CN1CCCc2nc(C)c(C)cc21`, the activity, negative = inhibition was 6.93% [at 11.4 µM].
For the molecule `Cc1nc2cnc(N3CCNCC3)nc2n(-c2ccccc2)c1=O`, the “activity, negative = inhibition” value was -9.27%.
For `CNc1cc(OC)c(C(=O)N[C@@H]2CCN(Cc3ccccc3)[C@H]2C)cc1Cl`, the “activity, negative = inhibition” value was -10.1%.
